High-throughput results deposited in PubChem BioAssay by University of Kansas High Throughput Screening Laboratory.
Pf apPOL inh: Pf-apPOL DNA polymerase inhibition; Recombinant Pf-apPOL, molecular beacon fluorescence, 1.5 h; inhibition, % at 10 µM; actives 0.25% (n = 210,000); AID 1794808
mHTT-CaM PPI inh: mHTT-calmodulin interaction abrogation. P42858. AlphaScreen His-mHTT/GST-CaM binding, luminescence. inhibition, % at 15 µM. actives 3.6% (n = 190,000). AID 1671202;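 further: 0% = both proteins with DMSO and 100% = one protein alone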
* marks the source's active call; other numbers are inactive results; i = inactive; . = no result shown; + = active, no number. Sampled rows, rich in hits. Any-hit rate of the full collection: about 3.6%. No stated cut-off is given here; in the data, active means inhibition above about 50%; inactive means the rest.

SMILES | Pf apPOL inh | mHTT-CaM PPI inh
CN(Cc1ccccc1)C(=O)c1noc2c1CCCC2 | -2.8 | -13.9
Cn1cccc1C1CC(c2ccccc2Cl)=NN1C(=O)CN1CCOCC1 (stereo not drawn) | -0.9 | 22.5
Clc1ccccc1C=Nc1c(-c2ccco2)nc2ccccn12 | 3.0 | 79.0*
COc1ccccc1NC(=O)c1c(NCc2cccnc2)sc2c1CCCCC2 | -19.2 | 80.0*
CC(=O)N(C)CC(=O)N1N=C(c2ccc(F)cc2)CC1c1ccccc1 (stereo not drawn) | 6.8 | 21.0
Cc1ccc(F)cc1S(=O)(=O)NCCC1CCN(C(=O)c2ccc(F)cc2)CC1 | -1.8 | 34.4
Cc1nc(-c2nnc(NC(=O)Cn3c(=O)oc4ccccc43)o2)cs1 | 4.4 | 97.9*
CCOC(=O)c1cnc2nc(C)ccc2c1Nc1ccc(F)c(F)c1 | -3.7 | 33.7
Cc1ccccc1Cc1c(C)nc2c(C(=O)NC(C)C)cnn2c1C | -12.6 | 71.0*
O=c1nc(/C=C/c2ccc(N3CCCC3)cc2)cc(C(F)(F)F)[nH]1 | -88.9 | 33.0
Cc1nc(C(=O)N(C)C)c(C)n1C1CCN(C)CC1 | -4.2 | -1.4
CCOc1ccc(N2CC(c3nnc(NC(=O)c4cccc(Cl)c4)o3)CC2=O)cc1 (stereo not drawn) | -1.9 | 77.3*
Cc1c(-c2ccc(C3NC(C(=O)O)CS3)o2)cccc1[N+](=O)[O-] (stereo not drawn) | -2.9 | 52.0*
COc1cccc(CNc2ccc3c(c2)ncn3C2CCCCC2)c1OC | 0.0 | 41.0
O=C1NC2(Nc3sc4c(c31)CCCC4)C(=O)Nc1ccccc12 (stereo not drawn) | 18.4 | 23.0
O=C(NC1CC1)c1nnn2c1COC(c1ccc(Cl)cc1)C2 (stereo not drawn) | -5.0 | 19.5
c1ccc(CN2CCc3nc(N4CCCC4)ncc3C2)cc1 | 6.1 | 48.0
Cc1cc(C2C(C#N)=C(N)N(c3ccc(F)cc3)C3=C2C(=O)CC(C)(C)C3)c(C)s1 (stereo not drawn) | -2.9 | 7.0
CCC(C)NC(=O)C1CCC(=O)N1Cc1ccccc1Cl (stereo not drawn) | -20.1 | -1.0
O=C(c1ccc(-c2ccsc2)nc1)N1CCN(C2CCCCC2)CC1 | -0.6 | -3.0
Cc1ccc(-c2nc3cc(N)ccc3o2)cc1C | -16.9 | 24.1
COc1ccc(N2C(c3cc(OC)cc(OC)c3)=Cc3ccccc3C2CC(C)=O)cc1 (stereo not drawn) | -3.2 | -27.6
COc1ccc(NC(=O)c2c(NC(=O)c3ccccc3Cl)sc3c2CCCC3)c(OC)c1 | -8.6 | 4.4
CCOc1ccccc1C(=O)NCCSc1c(C)[nH]c2ccccc12 | -5.6 | 71.0*
CCOc1ccccc1C(=O)N1CCc2c(c(C(=O)NCc3cccc(C)c3)nn2C)C1 | -11.3 | 42.5
SMILES | Pf apPOL inh | mHTT-CaM PPI inh
COc1cccc(CNC(=O)c2cc3c(s2)CCN(C(C)=O)C3)c1 | -3.7 | 9.7
O=C(CN1C(=O)C(c2ccccc2)=NC12CCCCC2)Nc1ccccc1 | -1.2 | 9.1
Cc1cccc(CNC(=O)C2CCN(c3cncnc3N3CCCC3)CC2)c1 | 8.3 | 21.9
NC(=Nc1nc2ccccc2o1)NC(=O)c1ccco1 | 0.9 | 0.6
CCOc1ccc(CNc2ccc3c(c2)ncn3C(C)(C)C)cc1 | 4.9 | 30.0
CCOc1cc(/C=C(\C#N)c2nn(CCO)c(N)c2C#N)cc(I)c1OC | 0.3 | 52.0*
c1ccc(N=C2C(Nc3ccccc3)=Nc3ccccc32)cc1 | -0.4 | 63.0*
O=C(c1cccs1)N1CCCC(c2ccnc(Nc3ccccc3)n2)C1 (stereo not drawn) | 0.2 | 61.3*
CCCC(=O)N1CCCC1c1nc2cc(-c3ccc(N(C)C)cc3)ccc2o1 (stereo not drawn) | -8.2 | 86.2*
Cc1cccc(NC(=O)CN2CCc3ccccc3C2C(=O)N2CCC(C)CC2)c1C (stereo not drawn) | -3.5 | 4.3
CCc1ccc(C2CC(c3cc(OC)ccc3OC)n3ncnc3N2)cc1 (stereo not drawn) | -6.7 | 51.0*
O=c1[nH]c2ccc(Br)cc2c(-c2ccccc2)c1C1=NNC(c2ccco2)C1 (stereo not drawn) | -2.2 | 100.0*
O=[N+]([O-])c1ccc(OCC(O)CNCC2OCCc3ccccc32)cc1 (stereo not drawn) | -2.7 | 1.0
Cc1ccc(-c2nc(C(=O)Nc3ccc4c(c3)OCCO4)c3n2CCCCC3)cc1 | 1.9 | 7.4
COc1ccc(N2C(N)=C(C#N)C(c3ccc(Br)cc3)C3=C2CCCC3=O)cc1 (stereo not drawn) | -5.0 | 25.0
CC(=O)N(C)CC(=O)N1N=C(c2cccn2C)CC1c1ccc(Cl)cc1 (stereo not drawn) | 0.4 | 65.2*
COc1ccc(NC(=O)C(O)(c2ccccc2)c2ccccc2)cc1 | -2.6 | -9.6
Cc1nc2sccn2c1-c1csc(Nc2ccccn2)n1 | -0.6 | 29.0
COc1ccc(N2C(=O)CSC2c2ccccc2C(F)(F)F)cc1Cl (stereo not drawn) | -2.6 | -1.0
COc1ccc(C2C(C(=O)NCCCOC(C)C)c3cc(OC)c(OC)cc3C(=O)N2C)cc1 (stereo not drawn) | -4.5 | 12.0
O=C1Nc2ccccc2/C1=N\N1C(=O)C2C=CC=CC2C1=O (stereo not drawn) | . | i
CC(NC(=O)CC(C(=O)N1CCc2ccccc21)n1ccnc1)C12CC3CC(CC(C3)C1)C2 (stereo not drawn) | -4.4 | 59.0*
